Measurements from the supplement of paper PMC10849652.
About 7,900 targets were measured; listed, in parts, are those with a hit and a random draw of the rest. About 0.6% of all pairs of compound and target were hits.

Experiments:
Assay in all cases: log2 fold change, soluble protein after heating vs DMSO (PISA); higher = thermal stabilisation; K562 cells, 10 uM, 30 min; active = over 0.2 and 3.5 SD of the protein, either way, in both replicates (recomputed)
[1] = compound: CS(=O)(=O)c1ccc(-c2cnc(N)c(C(=O)Nc3ccccc3)n2)cc1
Outline: (§1)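 Quantification of soluble protein used TMTpro 16plex LC-MS/MS, with channel sums equalised. Samples were the supernatant after 21,000xg for 90 min of pooled aliquots from K562 cells (2×10^6 cells/mL) treated with 10 μM compound for 30 min, heated for 3 min over 48°C-58°C, and extracted in PBS with 0.5% NP-40 at 4°C. Values, from duplicates, describe thermal stability against control samples on a log2 fold-change scale.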

[2] = compound: C[C@@H](Oc1cc(-c2cnn(C3CCNCC3)c2)cnc1N)c1c(Cl)ccc(F)c1Cl [crizotinib]
Outline: as §1

[3] = compound: C[C@@H]1COCCN1C2=NC(=NC(=C2)C3(CC3)S(=O)(=O)C)C4=C5C=CNC5=CC=C4
Outline: as §1

[4] = compound: C[C@H](C1=CC=C(C=C1)C(=O)NC2=C3C=CNC3=NC=C2)N
Outline: as §1

[5] = compound: C[C@H](Nc1ncnc2nc[nH]c12)c1cc2cccc(Cl)c2c(=O)n1-c1ccccc1 [duvelisib]
Outline: as §1

[6] = compound: Cc1cc(Nc2cc(CN3CCOCC3)c3nc(C)c(Cc4ccc(Cl)cc4F)n3n2)n[nH]1 [gandotinib]
Outline: as §1

[7] = compound: Cc1cc(Nc2cc(N3CCN(C)CC3)nc(Sc3ccc(NC(=O)C4CC4)cc3)n2)n[nH]1 [tozasertib]
Outline: as §1

[8] = compound: Cc1cc(SCc2sc(-c3ccc(C(F)(F)F)cc3)nc2C)ccc1OCC(=O)O
Outline: as §1

[9] = compound: Cc1ccc(-n2nc(C(C)(C)C)cc2NC(=O)Nc2ccc(OCCN3CCOCC3)c3ccccc23)cc1 [doramapimod]
Outline: as §1

[10] = compound: Cc1ccc(NC(=O)c2ccc(CN3CC[C@H](N(C)C)C3)c(C(F)(F)F)c2)cc1Nc1nccc(-c2cncnc2)n1 [bafetinib]
Outline: as §1

[11] = compound: Cc1cccc(CC(=O)N2CCc3c2ccc(-c2cn(C)c4ncnc(N)c24)c3F)n1
Outline: as §1

[12] = compound: Cc1cn(-c2cc(NC(=O)c3ccc(C)c(Nc4nccc(-c5cccnc5)n4)c3)cc(C(F)(F)F)c2)cn1 [nilotinib]
Outline: as §1

[13] = compound: Cc1nc(Nc2n[nH]c3c2CN(C(=O)N[C@H](CN(C)C)c2ccccc2)C3(C)C)c2sccc2n1
Outline: as §1

[14] = compound: Cc1nc(Nc2ncc(C(=O)Nc3c(C)cccc3Cl)s2)cc(N2CCN(CCO)CC2)n1 [dasatinib]
Outline: as §1

[15] = compound: Cc1ncc(-c2ccnc(Nc3ccc(S(C)(=O)=O)cc3)n2)n1C(C)C
Outline: as §1

[16] = compound: Cn1cc(-c2ccc3c(c2)CCN3C(=O)Cc2cccc(C(F)(F)F)c2)c2c(N)ncnc21
Outline: as §1

[17] = compound: Cn1cncc1[C@@](N)(c1ccc(Cl)cc1)c1ccc2c(c1)c(-c1cccc(Cl)c1)cc(=O)n2C [tipifarnib]
Outline: as §1

[18] = compound: FC(F)(F)c1ccc(/C=C/c2nc(COc3ccc(CCCCn4ccnn4)cc3)co2)cc1 [mubritinib]
Outline: as §1

[19] = compound: Cc1ccc(C(=O)N(CCCN)[C@@H](c2nc3cc(Cl)ccc3c(=O)n2Cc2ccccc2)C(C)C)cc1 [ispinesib]
Outline: as §1

[20] = compound: Cn1cc(-c2ccc3nnc(C(F)(F)c4ccc5ncccc5c4)n3n2)cn1
Outline: as §1

Measured: log2 fold change

STK11IP (UniProt Q8N1F8)
UniProt Q8N1F8, sequence (Q8N1F8 whole entry, looked up): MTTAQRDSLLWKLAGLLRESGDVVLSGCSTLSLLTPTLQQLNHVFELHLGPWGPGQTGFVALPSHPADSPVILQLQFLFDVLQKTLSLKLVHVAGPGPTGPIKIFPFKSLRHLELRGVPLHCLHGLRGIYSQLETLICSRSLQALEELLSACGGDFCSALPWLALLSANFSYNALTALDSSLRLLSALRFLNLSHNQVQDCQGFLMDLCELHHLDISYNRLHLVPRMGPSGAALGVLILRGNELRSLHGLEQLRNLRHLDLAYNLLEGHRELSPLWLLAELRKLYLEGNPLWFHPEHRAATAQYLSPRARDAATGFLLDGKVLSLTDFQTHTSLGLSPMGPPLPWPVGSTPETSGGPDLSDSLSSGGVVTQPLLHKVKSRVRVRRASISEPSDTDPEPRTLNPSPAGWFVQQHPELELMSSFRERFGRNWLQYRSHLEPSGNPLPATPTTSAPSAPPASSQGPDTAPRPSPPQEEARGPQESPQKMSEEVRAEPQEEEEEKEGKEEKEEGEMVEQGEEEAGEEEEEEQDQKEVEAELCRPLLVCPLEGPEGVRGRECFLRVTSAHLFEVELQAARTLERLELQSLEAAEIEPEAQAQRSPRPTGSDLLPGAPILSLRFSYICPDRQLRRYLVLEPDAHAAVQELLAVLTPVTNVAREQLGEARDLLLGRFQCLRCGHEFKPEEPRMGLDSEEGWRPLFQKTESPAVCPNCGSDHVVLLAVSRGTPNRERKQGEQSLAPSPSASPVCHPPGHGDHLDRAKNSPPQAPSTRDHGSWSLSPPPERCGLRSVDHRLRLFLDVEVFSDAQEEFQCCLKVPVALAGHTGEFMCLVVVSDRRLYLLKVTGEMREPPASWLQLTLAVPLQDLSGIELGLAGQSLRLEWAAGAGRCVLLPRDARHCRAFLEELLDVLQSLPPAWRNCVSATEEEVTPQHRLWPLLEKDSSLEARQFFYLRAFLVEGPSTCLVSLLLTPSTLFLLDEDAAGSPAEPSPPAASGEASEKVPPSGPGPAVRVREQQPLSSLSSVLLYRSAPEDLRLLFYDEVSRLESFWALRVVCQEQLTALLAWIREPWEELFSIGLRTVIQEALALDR
active: [2] -0.869
inactive: [1] -0.21 | [3] -0.078 | [4] -0.124 | [5] -0.089 | [6] -0.002 | [7] -0.042 | [8] 0.021 | [9] 0.006 | [10] -0.06 | [11] 0.111 | [12] -0.081 | [13] 0.058 | [14] -0.19 | [15] 0.051 | [16] -0.068 | [17] 0.034 | [18] -0.071

TBC1D9B (UniProt Q66K14)
inactive: [1] 0.041 | [2] -0.084 | [3] 0.016 | [4] 0.008 | [5] 0.01 | [6] 0.024 | [7] 0.055 | [8] 0.072 | [9] 0.007 | [19] -0.127 | [10] -0.262 | [11] -0.042 | [12] -0.055 | [13] 0.053 | [14] -0.156 | [15] -0.034 | [16] 0.07 | [20] -0.06 | [17] 0.019 | [18] 0.203

SMARCA4 (UniProt P51532)
inactive: [1] 0.216 | [2] 0.01 | [3] 0.036 | [4] 0.188 | [5] 0.065 | [6] 0.042 | [8] -0.064 | [9] 0.085 | [19] -0.248 | [10] 0.149 | [11] -0.118 | [14] 0.118 | [16] -0.036 | [20] 0.033 | [17] 0.197 | [18] 0.101

TATDN2 (UniProt Q93075)
UniProt Q93075, sequence (Q93075 whole entry, looked up): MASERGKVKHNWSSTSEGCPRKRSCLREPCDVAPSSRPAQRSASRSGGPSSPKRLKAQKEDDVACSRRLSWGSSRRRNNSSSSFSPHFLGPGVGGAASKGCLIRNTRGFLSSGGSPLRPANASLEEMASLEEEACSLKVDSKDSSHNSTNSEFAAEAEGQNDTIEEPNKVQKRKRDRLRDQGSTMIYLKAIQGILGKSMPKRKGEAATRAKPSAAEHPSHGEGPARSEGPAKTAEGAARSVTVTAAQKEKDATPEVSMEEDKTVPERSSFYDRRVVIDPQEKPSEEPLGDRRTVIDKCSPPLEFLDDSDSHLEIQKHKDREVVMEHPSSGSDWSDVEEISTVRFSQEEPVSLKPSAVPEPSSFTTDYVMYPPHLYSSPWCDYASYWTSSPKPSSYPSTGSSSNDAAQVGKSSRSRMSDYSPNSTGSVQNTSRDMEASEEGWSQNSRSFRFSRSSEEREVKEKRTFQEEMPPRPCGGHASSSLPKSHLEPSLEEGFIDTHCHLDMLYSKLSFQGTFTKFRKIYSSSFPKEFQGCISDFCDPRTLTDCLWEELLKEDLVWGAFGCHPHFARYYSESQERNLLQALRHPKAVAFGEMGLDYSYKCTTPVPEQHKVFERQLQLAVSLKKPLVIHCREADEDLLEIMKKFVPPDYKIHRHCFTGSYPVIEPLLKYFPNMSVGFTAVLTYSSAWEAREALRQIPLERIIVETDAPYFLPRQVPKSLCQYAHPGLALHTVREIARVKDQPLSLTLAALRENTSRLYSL
inactive: [1] 0.002 | [2] -0.061 | [3] 0.028 | [4] 0.078 | [5] 0.019 | [6] 0.106 | [7] 0.136 | [8] 0.045 | [9] 0.063 | [10] 0.088 | [11] -0.151 | [12] 0.137 | [13] -0.217 | [14] -0.042 | [15] -0.043 | [16] -0.059 | [17] 0.074

TGFBR1 isoform 2 (UniProt P36897)
UniProt P36897, sequence (P36897 whole entry, looked up): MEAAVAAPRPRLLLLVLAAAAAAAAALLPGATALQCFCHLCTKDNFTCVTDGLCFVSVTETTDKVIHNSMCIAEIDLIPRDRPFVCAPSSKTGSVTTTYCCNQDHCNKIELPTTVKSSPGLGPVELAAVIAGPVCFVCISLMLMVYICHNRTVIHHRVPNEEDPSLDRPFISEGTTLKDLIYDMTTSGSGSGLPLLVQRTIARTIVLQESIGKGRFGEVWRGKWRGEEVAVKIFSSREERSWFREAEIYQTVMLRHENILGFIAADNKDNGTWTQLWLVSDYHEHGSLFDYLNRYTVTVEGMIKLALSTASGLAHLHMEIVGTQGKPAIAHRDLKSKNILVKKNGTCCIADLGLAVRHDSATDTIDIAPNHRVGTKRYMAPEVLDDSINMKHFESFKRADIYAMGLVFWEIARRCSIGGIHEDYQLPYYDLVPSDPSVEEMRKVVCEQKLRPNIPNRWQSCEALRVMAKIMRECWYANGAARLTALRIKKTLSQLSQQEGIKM
active: [1] 0.254
inactive: [2] 0.133 | [3] -0.031 | [4] 0.024 | [5] -0.019 | [6] 0.101 | [7] 0.026 | [8] 0.014 | [9] -0.005 | [19] -0.156 | [10] -0.009 | [11] -0.052 | [12] -0.049 | [13] -0.018 | [15] 0.007 | [16] -0.046 | [20] 0.001 | [17] 0.017 | [18] -0.113

SMPD4 isoform 4 (UniProt Q9NXE4)
inactive: [1] -0.026 | [2] -0.215 | [3] 0.005 | [4] 0.01 | [5] 0.091 | [6] -0.133 | [7] -0.086 | [8] 0.025 | [9] 0.002 | [19] -0.255 | [10] -0.031 | [11] 0.122 | [12] -0.1 | [13] -0.076 | [14] -0.037 | [15] 0.025 | [16] 0.098 | [20] 0.04 | [17] -0.016 | [18] 0.148

SRCAP (UniProt Q6ZRS2)
inactive: [1] -0.015 | [2] -0.276 | [4] -0.111 | [5] 0.039 | [6] -0.069 | [7] 0.064 | [8] -0.035 | [9] 0.051 | [19] 0 | [10] -0.057 | [11] -0.001 | [12] 0.072 | [13] 0.152 | [14] -0.038 | [15] -0.007 | [16] -0.061 | [20] 0.037 | [17] 0.083 | [18] 0.05

TANGO6 (UniProt Q9C0B7)
UniProt Q9C0B7, sequence (Q9C0B7 whole entry, looked up): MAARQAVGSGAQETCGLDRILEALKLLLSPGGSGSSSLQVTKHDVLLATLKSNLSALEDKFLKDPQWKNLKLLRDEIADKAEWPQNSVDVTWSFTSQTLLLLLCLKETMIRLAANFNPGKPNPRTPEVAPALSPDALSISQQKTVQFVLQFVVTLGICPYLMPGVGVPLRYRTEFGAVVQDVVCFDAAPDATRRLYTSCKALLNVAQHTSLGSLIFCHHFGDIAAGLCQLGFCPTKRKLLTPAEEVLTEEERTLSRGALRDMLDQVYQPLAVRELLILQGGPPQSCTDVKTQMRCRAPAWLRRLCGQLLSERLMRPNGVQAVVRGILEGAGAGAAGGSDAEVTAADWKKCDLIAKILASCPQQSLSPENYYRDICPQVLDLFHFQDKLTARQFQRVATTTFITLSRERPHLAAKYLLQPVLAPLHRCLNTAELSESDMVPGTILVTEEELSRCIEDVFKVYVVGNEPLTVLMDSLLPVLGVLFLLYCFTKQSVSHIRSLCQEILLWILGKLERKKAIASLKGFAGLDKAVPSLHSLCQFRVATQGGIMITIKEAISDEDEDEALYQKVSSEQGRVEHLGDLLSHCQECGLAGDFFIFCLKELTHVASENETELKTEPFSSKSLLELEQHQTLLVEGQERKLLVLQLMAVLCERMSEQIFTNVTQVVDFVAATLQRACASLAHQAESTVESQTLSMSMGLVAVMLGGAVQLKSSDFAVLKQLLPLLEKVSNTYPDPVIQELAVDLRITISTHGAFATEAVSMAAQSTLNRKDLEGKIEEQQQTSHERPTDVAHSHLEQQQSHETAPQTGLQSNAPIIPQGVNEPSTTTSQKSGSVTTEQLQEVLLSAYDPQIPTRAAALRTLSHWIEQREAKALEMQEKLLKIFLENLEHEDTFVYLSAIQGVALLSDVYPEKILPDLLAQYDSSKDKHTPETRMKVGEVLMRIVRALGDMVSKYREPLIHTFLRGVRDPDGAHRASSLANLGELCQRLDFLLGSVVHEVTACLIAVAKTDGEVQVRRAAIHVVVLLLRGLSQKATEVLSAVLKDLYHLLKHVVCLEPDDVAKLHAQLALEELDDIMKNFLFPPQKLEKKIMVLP
active: [4] 0.366
inactive: [1] 0.006 | [2] -0.123 | [3] -0.022 | [5] 0.087 | [7] -0.124 | [8] 0.078 | [9] -0.004 | [19] -0.085 | [10] 0.033 | [12] -0.018 | [13] -0.066 | [14] -0.216 | [15] -0.006 | [16] 0.083 | [20] -0.048 | [17] -0.067 | [18] 0.042

TBK1 (UniProt Q9UHD2)
UniProt Q9UHD2, sequence (Q9UHD2 whole entry, looked up): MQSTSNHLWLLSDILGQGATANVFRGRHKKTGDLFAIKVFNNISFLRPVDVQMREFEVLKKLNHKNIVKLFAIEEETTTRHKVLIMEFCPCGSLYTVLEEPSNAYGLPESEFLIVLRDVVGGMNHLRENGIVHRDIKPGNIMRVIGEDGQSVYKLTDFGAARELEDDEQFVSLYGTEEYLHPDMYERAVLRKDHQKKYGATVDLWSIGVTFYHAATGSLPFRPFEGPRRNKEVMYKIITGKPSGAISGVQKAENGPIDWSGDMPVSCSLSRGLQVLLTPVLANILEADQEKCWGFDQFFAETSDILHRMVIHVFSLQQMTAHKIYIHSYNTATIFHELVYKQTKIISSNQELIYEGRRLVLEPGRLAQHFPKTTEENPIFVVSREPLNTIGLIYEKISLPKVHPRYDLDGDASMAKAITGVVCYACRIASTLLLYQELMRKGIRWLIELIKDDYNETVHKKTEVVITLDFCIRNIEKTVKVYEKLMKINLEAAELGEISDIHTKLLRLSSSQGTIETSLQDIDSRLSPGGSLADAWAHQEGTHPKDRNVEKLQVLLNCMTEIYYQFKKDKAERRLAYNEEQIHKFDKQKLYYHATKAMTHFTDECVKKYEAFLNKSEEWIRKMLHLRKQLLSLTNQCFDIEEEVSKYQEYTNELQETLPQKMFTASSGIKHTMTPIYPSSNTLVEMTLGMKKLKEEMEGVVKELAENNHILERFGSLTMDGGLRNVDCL
active: [2] 0.489 | [13] 0.911
inactive: [1] -0.027 | [3] -0.021 | [4] 0.043 | [5] 0.082 | [6] 0.237 | [7] 0.129 | [8] 0.175 | [9] 0.013 | [19] -0.18 | [10] -0.035 | [11] -0.024 | [12] -0.114 | [14] -0.096 | [15] 0.012 | [16] 0.055 | [20] -0.002 | [17] -0.103 | [18] -0.038

SYNE2 isoform 2 (UniProt Q8WXH0)
active: [6] 0.521
inactive: [1] 0.209 | [2] -0.009 | [4] 0.429 | [5] 0.214 | [7] -0.053 | [8] 0.06 | [9] 0.046 | [19] -0.08 | [10] -0.008 | [11] 0.031 | [12] -0.115 | [13] 0.006 | [14] -0.019 | [15] -0.069 | [16] 0.153 | [20] 0.027 | [17] -0.029 | [18] 0.233

SRSF4 (UniProt Q08170)
UniProt Q08170, sequence (Q08170 whole entry, looked up): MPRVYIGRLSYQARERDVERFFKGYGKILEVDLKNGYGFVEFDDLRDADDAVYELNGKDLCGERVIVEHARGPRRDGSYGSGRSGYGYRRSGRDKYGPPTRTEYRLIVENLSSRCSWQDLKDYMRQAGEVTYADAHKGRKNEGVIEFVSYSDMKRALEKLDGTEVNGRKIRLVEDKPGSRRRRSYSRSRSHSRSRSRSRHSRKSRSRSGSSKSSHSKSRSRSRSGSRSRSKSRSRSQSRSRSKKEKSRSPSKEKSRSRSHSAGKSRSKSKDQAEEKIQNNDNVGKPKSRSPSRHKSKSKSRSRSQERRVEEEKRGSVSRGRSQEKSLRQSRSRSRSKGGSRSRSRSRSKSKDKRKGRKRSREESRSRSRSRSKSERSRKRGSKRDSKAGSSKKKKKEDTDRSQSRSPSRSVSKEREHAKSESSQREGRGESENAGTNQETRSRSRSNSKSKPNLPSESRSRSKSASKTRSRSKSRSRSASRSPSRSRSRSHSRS
active: [13] -0.602
inactive: [1] -0.055 | [2] 0.011 | [3] -0.248 | [4] 0 | [5] -0.064 | [6] 0.077 | [7] 0.071 | [8] 0.031 | [9] 0.073 | [19] -0.021 | [10] 0.215 | [11] -0.064 | [12] 0.013 | [14] 0.109 | [15] 0.028 | [16] -0.166 | [20] -0.14 | [17] 0.127 | [18] -0.109

TBC1D20 isoform 3 (UniProt Q96BZ9)
UniProt Q96BZ9, sequence (Q96BZ9 whole entry, looked up): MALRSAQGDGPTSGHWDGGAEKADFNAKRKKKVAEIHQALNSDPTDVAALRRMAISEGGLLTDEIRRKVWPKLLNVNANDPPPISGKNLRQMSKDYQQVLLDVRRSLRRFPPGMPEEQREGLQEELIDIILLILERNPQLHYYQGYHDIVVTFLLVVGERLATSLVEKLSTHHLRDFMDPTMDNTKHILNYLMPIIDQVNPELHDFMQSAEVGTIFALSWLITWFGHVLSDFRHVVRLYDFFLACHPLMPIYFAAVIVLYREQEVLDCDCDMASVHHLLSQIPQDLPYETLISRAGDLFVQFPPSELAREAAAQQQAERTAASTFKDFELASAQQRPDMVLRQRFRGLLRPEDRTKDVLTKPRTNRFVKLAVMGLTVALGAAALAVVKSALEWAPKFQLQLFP
inactive: [1] 0.039 | [2] -0.121 | [3] 0.088 | [4] 0.036 | [6] -0.078 | [9] 0.05 | [19] 0.113 | [10] -0.03 | [11] -0.083 | [12] 0.07 | [13] -0.023 | [15] 0.033 | [16] 0.121 | [20] 0.233 | [17] -0.077 | [18] 0.129

SRC isoform 2 (UniProt P12931)
inactive: [1] -0.248 | [2] -0.154 | [3] 0.229 | [4] 0.07 | [5] 0.168 | [6] -0.056 | [7] -0.183 | [8] 0.101 | [9] -0.052 | [19] -0.068 | [10] -0.054 | [11] -0.037 | [12] -0.041 | [13] -0.499 | [15] -0.136 | [16] 0.008 | [20] -0.163 | [17] 0.005 | [18] 0.031

SRSF6 (UniProt Q13247)
inactive: [1] -0.021 | [2] -0.09 | [3] -0.195 | [4] 0.03 | [5] -0.085 | [6] -0.043 | [7] -0.08 | [8] 0.059 | [9] -0.047 | [10] 0.578 | [11] 0.192 | [12] 0.155 | [14] 0.079 | [15] 0.095 | [16] -0.251 | [17] 0.212 | [18] -0.014
active: [13] -0.813

SLC38A7 (UniProt Q9NVC3)
active: [19] -0.842
inactive: [1] -0.018 | [2] -0.449 | [3] 0.045 | [4] -0.009 | [6] -0.412 | [7] 0.052 | [9] 0.035 | [10] -0.142 | [11] 0.016 | [12] 0.05 | [13] -0.023 | [15] -0.053 | [16] -0.005 | [20] 0.084 | [17] 0.056 | [18] -0.007

SREBF1 isoform 4 (UniProt P36956)
inactive: [2] 0.106 | [3] 0.084 | [5] -0.083 | [8] 0.089 | [9] 0.098 | [10] -0.357 | [14] -0.043 | [18] -0.004
